Our source for the growth values is PubChem BioAssay (NCI).

About 83,000 compounds went through this panel and 20% of them were active in at least one assay; those are over-represented in the sample as a whole.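 Growth was measured after 48 h exposure to one concentration of compound in 96-well plates. Values under 10 count as active.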 A number with no mark means an inactive call. Active and inactive are the calls of the source.

The experiment relates to HL-60(TB) leukemia. Description: NCI-60 one-dose screen, 48 h (100 = growth as untreated, 0 = no growth, -100 = all killed). Conditions: 10 µM unless noted.
`COc1ccc(CNc2c3ccccc3nc3ccccc23)c(OC)c1`: the growth is 36.9%.

As for `CSc1nc(NCCO)c(C#N)c(-c2cccc([N+](=O)[O-])c2)n1`, the growth is 104%.

As for `Oc1ccc(C(c2ccc(O)cc2)c2ccc(Br)cn2)cc1`, the growth is 106%.

With `N#Cc1ccc([N+](=O)[O-])o1`, the growth was 108%.

On to `O=C1ON=[N+](c2ccc(Cc3ccc([N+]4=NOC(=O)C4CN4CCOCC4)cc3)cc2)C1CN1CCOCC1` (stereo not given), for which the growth is 86.4%.

In the case of `CC(C)C(=O)Nc1ccc(-c2nc(-c3cccc(OCCN4CCOCC4)c3)c(-c3ccnc(Br)c3)[nH]2)cc1`, the growth is -28.5% (active).

On to `COc1ccc(Nc2nc(N)nc3c(=O)[nH]ccc23)cc1`, for which the growth is 96.1%.

Turning to `CN1C(=O)N(C)C2C1NN=c1s/c(=C\c3ccc(Br)cc3)c(=O)n12` (stereo not given), the growth is -13.8% (active).

Consider `COc1cccc(-c2nc3sccn3c2-c2ccnc(NCCNS(=O)(=O)c3cccc(F)c3)c2)c1`, for which the growth is -1.8% (active).

Consider `COc1ccc(CNC(=O)c2c(C)n([O-])c3cc(F)c(F)cc3[n+]2=O)cc1`, for which the growth is 101%.

Take `Cc1cnc(Nc2ccc(OCCN3CCCC3)cc2)nc1NCc1ccco1`: the growth was 81.2%.

For the molecule `COc1cccc(/C=C2\COc3ccc(-c4ccccc4)cc3C2=O)c1`, the growth was -47% (active).

Take `CN1C(=O)N(C)C2C1NN=c1s/c(=C\c3ccc(C(F)(F)F)cc3)c(=O)n12` (stereo not given): the growth was -6.25% (active).

Take `CCCCC(CCCCCC(CCCC)NCc1ccc2c(c1)OCO2)NCc1ccc2c(c1)OCO2` (stereo not given): the growth is -76.6% (active).

On to `Cc1ccc(C2CC(c3cccs3)=NN2c2ccc(S(N)(=O)=O)cc2)s1` (stereo not given), for which the growth was 88.4%.

Turning to `COCCNC(=O)Cc1cc(-c2ccc(Cl)cc2)n(-c2ccccc2)c1C`, the growth is 66.4%.

With `CC(=O)CCS(=O)c1ccccc1` (stereo not given), the growth was 97.4%.

As for `C=C1C(=O)O[C@H]2[C@H]1CC/C(COC(=O)C(C)c1ccc(CC(C)C)cc1)=C\CC[C@@]1(C)O[C@@H]21` (stereo not given in full), the growth is -9.46% (active).

For the molecule `Cn1cnc2c(F)c(Nc3ccc(Br)cc3Cl)c(C(=O)NOCCO)cc21`, the growth was 24.5%.

Turning to `CNc1nc(NC)c2cn[nH]c2n1`, the growth was 103%.

As to `O=C(Nn1c(NCC(=O)N2c3ccccc3Sc3ccccc32)nnc1-c1ccc(O)cc1)c1ccccc1`, the growth was 98.6%.

With `Clc1ccccc1-c1nc(Nc2nc3ccccc3s2)nc(C(Cl)(Cl)Cl)n1`, the growth is 32.9%.

As to `C/C(C=O)=C\c1ccc2c(c1)OCO2`, the growth is 102%.

Take `C#CCC1(c2ccc(F)c(F)c2)NS(=O)(=O)c2ccccc21` (stereo not given): the growth is 89.2%.

Take `C/C(=C(/c1ccc(Cl)cc1)c1ccc(OCCCN(C)C)cc1)c1ccc(Cl)cc1`: the growth was 72.9%.

For `N#Cc1c(N)c(C(=O)c2ccc3c(c2)OCCO3)n2c1CCCC2`, the growth is -19.2% (active).

With `N#C/C(=C\c1c(-c2ccccc2)[nH]c2ccccc12)S(=O)(=O)c1ccccc1`, the growth was -4.39% (active).

As to `O=C(Nc1ccc(F)cc1)Nc1ccc(NC(=O)c2cc(Cl)nc3ccccc23)cc1`, the growth is 63.9%.

For the molecule `Cc1ccc(N=CNN=C(N)N)cc1`, the growth was 87.9%.

`O=C(Nc1cnn2ccc(N3CCC[C@@H]3c3cc(F)ccc3F)nc12)N1CC[C@H](O)C1`: the growth was 126%.

With `CCc1c2c(nc3ccc(OCc4ccc(B(O)O)cc4)cc13)-c1cc3c(c(=O)n1C2)COC(=O)[C@]3(O)CC`, the growth was -40.8% (active).

Regarding `COc1ccccc1S(=O)(=O)Nc1ccc2c3c(cc(-c4cnn(C)c4)nc13)C(=O)N2C`, the growth is -30.1% (active).

`N#C/C(=C\c1ccc(-c2ccc(Cl)c(Cl)c2)o1)c1nc(-c2ccco2)cs1`: the growth is 103%.

As for `NC(=NCCCOc1ccc(Cl)cc1)Nc1ccc(Cl)cc1`, the growth was 95.3%.

Turning to `C/C(=N/N=C(N)N)c1ccc(N)cc1`, the growth is 60.1%.

Take `COc1ccc(-c2nnc(COc3ccc(NC(=O)Nc4cccc(C(F)(F)F)c4)cc3F)o2)cc1`: the growth was 4.03% (active).

`COc1ccc(N2CCN(Cc3cc(C(=O)/C=C/c4c[nH]c5ccccc45)ccc3O)CC2)cc1`: the growth is 99.9%.

On to `Cc1cc(NC(=O)COC(=O)c2sc3cc(F)ccc3c2Cl)no1`, for which the growth is 107%.

On to `COc1cc(C2CC(c3ccc(C)cc3)=NN2C=O)ccc1OCCN(C)C` (stereo not given), for which the growth is 95.3%.

For the molecule `CC(=O)Oc1cc2ccccc2cc1C(C)C`, the growth is 103%.
